Substitutions are numbered along the chain they refer to.
Experiments:
Assay in all cases: HT-SELEX; high values mean tight binding
Conditions in all cases: protein: recombinant; vector His6-GST; dsDNA, one strand shown
SALL4 ZFC4 WT (HT-SELEX) = biological target: T1, SALL4 ZFC4 WT (HT-SELEX) (Mus musculus, UniProt Q8BX22 870-940)
T1 sequence: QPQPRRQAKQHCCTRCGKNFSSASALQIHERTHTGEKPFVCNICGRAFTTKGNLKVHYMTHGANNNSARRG
Method in brief: (§1)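 Each canonical k-mer's binding signal is its read fraction expressed as fold change over the initial random library. Reads came from MiSeq sequencing, scanned for 6-mers, after up to 6 triplicate cycles in which purified recombinant mouse SALL4 zinc finger cluster 4 (residues 870–940, 1 µg) bound library DNA (1.5 µg first cycle, 200 ng later) in 100 µl of 10 mM Tris–HCl pH 7.5, 50 mM NaCl, poly(dI-dC), DTT for 10 min at room temperature. Complexes were then Ni2+ bead-captured, washed, PCR-amplified and reselected.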

[1] = biological target: T2, SALL4 ZFC4 R900W (HT-SELEX) (Mus musculus, UniProt Q8BX22 870-940, R900W)
T2 sequence: T1 sequence with R31W
Method in brief: as §1

[2] = biological target: T3, SALL4 ZFC4 G921D (HT-SELEX) (Mus musculus, UniProt Q8BX22 870-940, G921D)
T3 sequence: T1 sequence with G52D
Method in brief: as §1

Row | Sequence | binding signal (SALL4 ZFC4 WT (HT-SELEX)) | binding signal [1] | binding signal [2]
1 | ATCCAT | 1.62 ± 0.0994 fold-change vs cycle 0 | 1.54 ± 0.0869 fold-change vs cycle 0 | 1.44 ± 0.0984 fold-change vs cycle 0
2 | CGAGAC | 0.365 ± 0.0341 fold-change vs cycle 0 | 0.454 ± 0.0153 fold-change vs cycle 0 | 0.565 ± 0.0671 fold-change vs cycle 0
3 | GCATCC | 0.382 ± 0.0508 fold-change vs cycle 0 | 0.43 ± 0.0105 fold-change vs cycle 0 | 0.551 ± 0.0913 fold-change vs cycle 0
4 | CGCAAA | 0.335 ± 0.00942 fold-change vs cycle 0 | 0.376 ± 0.0263 fold-change vs cycle 0 | 0.498 ± 0.0731 fold-change vs cycle 0
5 | CTGGAA | 0.772 ± 0.02 fold-change vs cycle 0 | 0.891 ± 0.0485 fold-change vs cycle 0 | 0.926 ± 0.0429 fold-change vs cycle 0
6 | AGGGAA | 0.891 ± 0.0417 fold-change vs cycle 0 | 1.01 ± 0.045 fold-change vs cycle 0 | 0.989 ± 0.0164 fold-change vs cycle 0
7 | CTACCA | 0.775 ± 0.0319 fold-change vs cycle 0 | 0.894 ± 0.00977 fold-change vs cycle 0 | 0.96 ± 0.00989 fold-change vs cycle 0
8 | GTCTGA | 0.754 ± 0.0534 fold-change vs cycle 0 | 0.884 ± 0.0322 fold-change vs cycle 0 | 0.945 ± 0.0454 fold-change vs cycle 0
9 | GTTCGA | 0.639 ± 0.0126 fold-change vs cycle 0 | 0.724 ± 0.0149 fold-change vs cycle 0 | 0.821 ± 0.0291 fold-change vs cycle 0
10 | AAAGTG | 1.1 ± 0.0306 fold-change vs cycle 0 | 1.23 ± 0.0192 fold-change vs cycle 0 | 1.22 ± 0.0345 fold-change vs cycle 0
11 | TAGGAA | 1.42 ± 0.0275 fold-change vs cycle 0 | 1.51 ± 0.0439 fold-change vs cycle 0 | 1.41 ± 0.0855 fold-change vs cycle 0
12 | CCCAAC | 0.395 ± 0.0223 fold-change vs cycle 0 | 0.437 ± 0.0176 fold-change vs cycle 0 | 0.544 ± 0.0399 fold-change vs cycle 0
13 | AGATGA | 1.49 ± 0.0331 fold-change vs cycle 0 | 1.6 ± 0.074 fold-change vs cycle 0 | 1.46 ± 0.104 fold-change vs cycle 0
14 | CCTGAC | 0.451 ± 0.0407 fold-change vs cycle 0 | 0.547 ± 0.0213 fold-change vs cycle 0 | 0.654 ± 0.0358 fold-change vs cycle 0
15 | GGTCCA | 0.375 ± 0.0292 fold-change vs cycle 0 | 0.456 ± 0.0245 fold-change vs cycle 0 | 0.558 ± 0.0709 fold-change vs cycle 0
16 | GCGATA | 0.515 ± 0.0117 fold-change vs cycle 0 | 0.534 ± 0.0163 fold-change vs cycle 0 | 0.668 ± 0.0315 fold-change vs cycle 0
17 | TAGATA | 2.23 ± 0.154 fold-change vs cycle 0 | 2.04 ± 0.12 fold-change vs cycle 0 | 1.84 ± 0.212 fold-change vs cycle 0
18 | GCTAGA | 0.636 ± 0.0274 fold-change vs cycle 0 | 0.746 ± 0.0225 fold-change vs cycle 0 | 0.8072 ± 0.00258 fold-change vs cycle 0
19 | CACGTA | 0.686 ± 0.0318 fold-change vs cycle 0 | 0.787 ± 0.0109 fold-change vs cycle 0 | 0.842 ± 0.0109 fold-change vs cycle 0
20 | AGTCCC | 0.468 ± 0.0376 fold-change vs cycle 0 | 0.54 ± 0.0297 fold-change vs cycle 0 | 0.65 ± 0.0407 fold-change vs cycle 0
21 | CTGATA | 1.39 ± 0.0802 fold-change vs cycle 0 | 1.44 ± 0.0817 fold-change vs cycle 0 | 1.36 ± 0.068 fold-change vs cycle 0
22 | CCCGTA | 0.415 ± 0.0258 fold-change vs cycle 0 | 0.477 ± 0.0181 fold-change vs cycle 0 | 0.557 ± 0.0362 fold-change vs cycle 0
23 | CCGTCA | 0.358 ± 0.0271 fold-change vs cycle 0 | 0.431 ± 0.0281 fold-change vs cycle 0 | 0.531 ± 0.0693 fold-change vs cycle 0
24 | AACACA | 1.18 ± 0.0535 fold-change vs cycle 0 | 1.29 ± 0.058 fold-change vs cycle 0 | 1.27 ± 0.0417 fold-change vs cycle 0
25 | CATTCA | 1.32 ± 0.0575 fold-change vs cycle 0 | 1.48 ± 0.0487 fold-change vs cycle 0 | 1.41 ± 0.0654 fold-change vs cycle 0
26 | CAAGGC | 0.301 ± 0.0203 fold-change vs cycle 0 | 0.371 ± 0.0118 fold-change vs cycle 0 | 0.492 ± 0.0622 fold-change vs cycle 0
27 | CTGTGA | 0.75 ± 0.0215 fold-change vs cycle 0 | 0.869 ± 0.0352 fold-change vs cycle 0 | 0.91 ± 0.0154 fold-change vs cycle 0
28 | ACTGCT | 0.712 ± 0.054 fold-change vs cycle 0 | 0.797 ± 0.0817 fold-change vs cycle 0 | 0.89 ± 0.0309 fold-change vs cycle 0
29 | CTTTTA | 1.77 ± 0.0546 fold-change vs cycle 0 | 1.86 ± 0.125 fold-change vs cycle 0 | 1.63 ± 0.122 fold-change vs cycle 0
30 | CTCCGA | 0.382 ± 0.00698 fold-change vs cycle 0 | 0.433 ± 0.0122 fold-change vs cycle 0 | 0.589 ± 0.0734 fold-change vs cycle 0

From article PMC9838217, “Structure of SALL4 zinc finger domain reveals link between AT-rich DNA binding and Okihiro syndrome”
